Our source for the growth values is PubChem BioAssay (NCI).

Molecules are shown by their SMILES. The panel holds about 83,000 compounds, 20% with a hit somewhere; the sample as a whole holds those more often.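 A percent growth of 40 corresponds to 60% growth inhibition; 0 means no net growth; -100 means all cells died. Active threshold: below 10.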 Unmarked numbers belong to inactive results. The source made the active and inactive calls.

In the assay the test system is HCT-15 colon. The experiment in a line: NCI-60 one-dose screen, 48 h (100 = growth as untreated, 0 = no growth, -100 = all killed). To be noted: 10 µM. How it is done:
Growth inhibition of the HCT-15 human tumor cell line is measured as a screen for anti-cancer activity. Cells are grown in 96 well plates and exposed to the test compound for 48 hours. Compounds are tested at a single concentration, which is 10^-5 M for most compounds. The reported endpoint is percent growth (GI% or GIPRCNT), where numbers from 0 - 100% represent growth inhibition, and numbers from -100% - 0 represent cell death. For example, a value of 40 represents 60% growth inhibition. A value of 0 means no net growth occurred over the course of the experiment. A value of -40 indicates 40% of cells at the beginning of the experiment died by the end of the experiment. A value of -100 means all cells are dead at the end of the experiment.
NCI-60 Human Tumor Cell Lines Screen was performed using the standard one-dose NCI protocol, which is described in more detail at https://dtp.cancer.gov/discovery_development/nci-60/default.htm.
Compounds with GIPRCNT values below 10 were considered active. Activity score was based on GIPRCNT using the following formula: […]
Score is 0 for GIPRCNT values of 100 or above, 50 for GIPRCNT values of 0, and 100 for GIPRCNT values of -100.
As for `CCCCSc1nc(Nc2ccc(/C(C)=N/NC(N)=S)cc2)c(C#N)c(-c2ccc(OC)cc2)n1`, the growth was 75.9%.

Take `COc1ccc(CN2[C@H](C(=O)NCCCCCCC(=O)NO)Cc3c([nH]c4ccccc34)[C@H]2C2CC2)cc1`: the growth is 8.85% (active).

`COc1ccc(NC(=O)CSc2nnc(-c3ccc4nc(-c5ccc(Cl)cc5)[nH]c4c3)o2)cc1`: the growth was 29.9%.

Regarding `CC1(C)CC[C@]23CC[C@]4(C)[C@H](CC[C@@H]5[C@@]6(C)CC[C@H](N)C(C)(C)[C@@H]6CC[C@]54C)[C@H]2[C@H]1OC3=O`, the growth is -91.7% (active).

As to `C=CCn1c(SCC(=O)Nc2ccc(C(=O)/C=C/c3ccccc3)cc2)nnc1-c1c[nH]c2ccccc12`, the growth was -57.2% (active).

With `Cc1ccc(CSc2nc(-c3ccc(F)cc3)c(C#N)c(=O)[nH]2)cc1`, the growth is 84.2%.

With `C/C(=C\CC/C=C(\C)CC/C=C(\C)CC[C@@H](O)C(C)(C)O)CC/C=C(\C)CC[C@@H](O)C(C)(C)O`, the growth is 21.1%.

On to `CN(CCO)c1oc(-c2ccccc2)nc1[P+](c1ccccc1)(c1ccccc1)c1ccccc1`, for which the growth is 51.4%.

As to `O=C1Nc2ccc(Cl)cc2/C1=C/c1ccc(OCc2ccc(Br)cc2F)cc1`, the growth was 45.7%.

Take `CS(=O)(=O)Nc1ccc(-c2ccc3c(c2)ncn3-c2ccc(NC(=O)Nc3ccc(Cl)c(C(F)(F)F)c3)cc2)cc1`: the growth was -91.3% (active).

Consider `Cc1cc(C)nc(/N=C(\N)Nc2ccc(S(=O)(=O)Nc3nc(C)cc(C)n3)cc2)n1`, for which the growth was 104%.

As for `CC(C)Sc1nc(NC2CC2)c(C#N)c(-c2ccccc2)n1`, the growth is 101%.

For the compound `N#Cc1ccc(-c2nn(-c3ccc(C(=O)O)cc3)cc2CNc2cc(Cl)cc(Cl)c2)cc1`, the growth was 25.6%.

Take `Cc1ccc(C(C)C)cc1NC(=O)c1ccccc1N(C)C`: the growth was 76.6%.

With `CCCSc1nc(NC2CC2)c(C#N)c(-c2ccc(OC)cc2)n1`, the growth was 95.4%.

On to `O=C(NO)c1ccc(CNc2nc(-c3ccccc3)c3ccccc3n2)cc1`, for which the growth was -6.55% (active).

Consider `CN1CCN(c2ccc(C(=O)/C=C/c3cc(C(F)(F)F)ccc3Cl)cc2)CC1`, for which the growth was -86.4% (active).

Regarding `CCCn1c(=O)c2[nH]c(-c3ccc(OCc4nc5ccc(F)cc5[nH]4)cc3)nc2n(CCC)c1=O`, the growth was 28.7%.

On to `COc1ccc(C(=O)/C=C/c2ccc(Cl)c(C(F)(F)F)c2)cc1S(N)(=O)=O`, for which the growth was -99.9% (active).

`Clc1cccc(N/N=C/c2c[nH]c3ccccc23)n1`: the growth is 18.9%.

Consider `CC(=C(c1ccc(OCCN2CCCCCC2)cc1)c1ccc(OCCN2CCCCCC2)cc1)c1ccc(Cl)cc1`, for which the growth is -76% (active).

Consider `CCCCSc1nc(Nc2ccc(/C(C)=N/NC(N)=S)cc2)c(C#N)c(-c2ccccc2)n1`, for which the growth is 38.4%.

For `Nc1nc(-c2ccccc2)cs1`, the growth is 23.7%.

On to `CCCn1c(=O)c2[nH]c(-c3ccc(OCc4nc5ccc(C#N)cc5[nH]4)cc3)nc2n(CCC)c1=O`, for which the growth is 84.7%.

In the case of `COc1ccc(Nc2nc(N)n(Cc3cccc(Br)c3)n2)cc1`, the growth was 8.53% (active).

Regarding `Cc1ccc(C(=O)Nc2ccc(-n3c(C)nc4c(cnn4-c4ccccc4)c3=O)cc2)cc1`, the growth is 75.3%.

With `COC1=C[C@@]23CCC(=O)N2CCc2cc4c(cc2[C@H]3[C@H]1OC(=O)C(C)(C)O)OCO4`, the growth is 97.5%.

On to `COc1ccc(C2N(c3ccc(Br)cc3)N=C(C(C)=O)N2[C@H]2[C@H](OC(C)=O)O[C@H](COC(C)=O)[C@@H](OC(C)=O)[C@@H]2OC(C)=O)cc1` (stereo not given in full), for which the growth was 61.4%.

With `Cc1ccc(/C(CSc2nnc(-c3c[nH]c4ccccc34)n2-c2ccccc2)=N/O)cc1`, the growth was -62.4% (active).

Turning to `O=C(CSc1nnc(-c2ccc3nc(-c4ccccc4)[nH]c3c2)o1)Nc1ccc(Br)cc1`, the growth is 38.1%.

Take `COc1ccc2nc(Cl)c(-c3cc(-c4ccccc4)nc(=S)[nH]3)cc2c1`: the growth was 46.4%.

With `Cn1cc(-c2cc(N)n3nc(-c4c[nH]c5ccc(Br)cc45)cc3n2)c2cc(Br)cnc21`, the growth was -96.3% (active).

In the case of `O=c1nc(-c2ccccc2)cc(-c2cc3ccccc3nc2Cl)[nH]1`, the growth is -64.1% (active).

With `O=S(=O)(Nc1ncccn1)c1ccc(-n2c(-c3ccc(Br)cc3)nc(-c3ccccc3)c2-c2ccccc2)cc1`, the growth was 22.5%.

With `CC(C)(C)Nc1nc2cc(Cl)c(Cl)cc2nc1S(C)(=O)=O`, the growth was -35.8% (active).

For `Nc1nnc(-c2c[nH]c3ccc(F)cc23)c(-c2c[nH]c3ncccc23)n1`, the growth was 69.3%.

Consider `CC(=O)NNc1ccc2nnc(-c3ccc(Br)cc3)n2n1`, for which the growth is 93.8%.

`CC(=O)Nc1ccc(-n2cnc3cc(-c4ccc(O)cc4)ccc32)cc1F`: the growth was 5.21% (active).

Consider `CC1(C)[C@@H](NCO)CC[C@]2(C)[C@H]3C(=O)C=C4[C@@H]5C[C@](C)(CO)CC[C@]5(C)CC[C@@]4(C)[C@]3(C)CC[C@@H]12`, for which the growth was 13.6%.

With `O=C(NO)c1ccc(-c2nc3ccc4[nH]ncc4c3c3c2CCCC3)cc1`, the growth was -11% (active).
